# Some of the results follow. How many sequences the whole screen found active is unknown.
# Target: furin, P09958
# Assay: furin cleavage Z-score vs untreated control; higher = more cleavage, active = 3.5 or more, inactive = 1 or less, 8 variable residues between constant flanks
# Summary of the method: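 To give the cleavage Z-score, log read counts were set against furin-free reactions, lowess-adjusted and scaled by median absolute deviation. These counts came from PCR adapter-tagged, sequenced DNA released when purified furin cut 8-mer peptides fused to a cDNA oligonucleotide and held on magnetic beads by their N-terminus. Digests were 0.01 ml, 1:10 enzyme:substrate, in 50 mM HEPES pH 7.5 with CaCl2 and NaCl, for 7.5, 15 or 30 min.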
# Sequence of furin, P09958 (P09958 whole entry): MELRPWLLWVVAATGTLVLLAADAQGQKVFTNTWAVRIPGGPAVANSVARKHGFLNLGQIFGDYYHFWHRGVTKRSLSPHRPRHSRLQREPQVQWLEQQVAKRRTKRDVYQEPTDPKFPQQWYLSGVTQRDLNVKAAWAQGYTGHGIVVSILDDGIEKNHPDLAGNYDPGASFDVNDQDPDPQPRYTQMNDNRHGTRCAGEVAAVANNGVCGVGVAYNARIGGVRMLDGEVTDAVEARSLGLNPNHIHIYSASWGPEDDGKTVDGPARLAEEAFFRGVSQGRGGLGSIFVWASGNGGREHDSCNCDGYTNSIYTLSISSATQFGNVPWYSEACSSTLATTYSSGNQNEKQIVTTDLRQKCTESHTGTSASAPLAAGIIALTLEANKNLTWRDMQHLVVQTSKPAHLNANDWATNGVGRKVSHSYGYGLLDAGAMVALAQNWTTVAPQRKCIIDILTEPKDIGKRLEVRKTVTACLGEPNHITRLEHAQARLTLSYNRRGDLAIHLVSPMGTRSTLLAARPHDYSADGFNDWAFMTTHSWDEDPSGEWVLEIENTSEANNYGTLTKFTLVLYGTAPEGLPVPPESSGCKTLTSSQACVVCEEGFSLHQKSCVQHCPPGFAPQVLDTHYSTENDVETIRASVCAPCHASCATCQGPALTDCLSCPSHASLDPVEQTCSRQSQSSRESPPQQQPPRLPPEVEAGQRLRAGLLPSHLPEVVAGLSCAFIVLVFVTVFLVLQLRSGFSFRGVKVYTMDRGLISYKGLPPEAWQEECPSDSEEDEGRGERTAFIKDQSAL
Sequence,furin cleavage Z-score (7.5 min),furin cleavage Z-score (15 min),furin cleavage Z-score (30 min)
CAMMECSQHLAGNASASA [HC1686],-0.328 (inactive),0.731 (inactive),0.7 (inactive)
CAEVVTVTWVAGNASASA [HC143],-0.0202 (inactive),-1.22 (inactive),0.0435 (inactive)
CASIEPLDLPAGNASASA [HC1597],-0.888 (inactive),1.4,-0.00883 (inactive)
CARRERSIKSAGNASASA [FS-863],3.74 (active),6.21 (active),7 (active)
CARRRRSRSSAGNASASA [FS-3263],8.31 (active),9.52 (active),8.33 (active)
CARRYRGNDSAGNASASA [FS-3072],-0.0765 (inactive),-0.858 (inactive),-0.417 (inactive)
CARNFRFLSSAGNASASA [FS-3004],-0.151 (inactive),-0.288 (inactive),-1.62 (inactive)
CARRRRARSSAGNASASA [FS-3061],9.64 (active),8.93 (active),6.98 (active)
CAAPQGSRSLAGNASASA [HC717],-0.871 (inactive),-1.2 (inactive),0.343 (inactive)
CARRWRSLRPAGNASASA [FS-1924],-0.388 (inactive),2.12,2.35
CAPRRRARSLAGNASASA [FS-2479],10.9 (active),12.2 (active),10.3 (active)
CATTPCEGSWAGNASASA [HC73],0.057 (inactive),0.658 (inactive),0.0884 (inactive)
CATGTYVYNHAGNASASA [HC633],-0.127 (inactive),-1.41 (inactive),-0.282 (inactive)
CARRARDMSSAGNASASA [FS-1771],2.38,4.53 (active),4.22 (active)
CAADGMVSKGAGNASASA [HC668],0.272 (inactive),0.596 (inactive),-0.245 (inactive)
CADQEREKRSAGNASASA [FS-1115],2.32,3.5 (active),5.3 (active)
CATLDRSKRNAGNASASA [FS-1494],10.9 (active),11.2 (active),9.22 (active)
CADPMLEKRSAGNASASA [FS-1517],-0.771 (inactive),-0.469 (inactive),0.309 (inactive)
CAGSQWEKRSAGNASASA [FS-1129],1.1,-0.464 (inactive),-0.295 (inactive)
CAMLSPEKRSAGNASASA [FS-178],0.073 (inactive),-0.325 (inactive),0.835 (inactive)
CARQDRSKGTAGNASASA [FS-2225],0.0348 (inactive),-0.0846 (inactive),-0.182 (inactive)
CAFIGREKRSAGNASASA [FS-1323],12 (active),10.8 (active),9.06 (active)
CATLDREKRSAGNASASA [FS-98],9.65 (active),10.6 (active),9.73 (active)
CADMMMNWSPAGNASASA [HC321],-1.68 (inactive),-0.337 (inactive),-0.211 (inactive)

# — the supplement of paper PMC3545927
